# Active and inactive are the calls of the source. How the source made its calls: active means hit-call score of the fitted dose curve at least 0.9, where 1 is the maximum; inactive means score below 0.9.
# Experiments:
# [1] = ATG_CMV_CIS: Attagene CIS-FACTORIAL HepG2 Assay for human CMV (Internal Marker) (AID 2282928); conditions: HepG2 CMV promoter reporter, transcription factor profiling; actives raise or lower the signal;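 further: endpoint acts as a background internal control marker rather than a target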
# Summary of the method: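 Bidirectional fits against DMSO are applied to reporter mRNA, read by RT-PCR with capillary electrophoresis, from HepG2 cells exposed 24 h. The endpoint serves as an internal CMV background marker within the cis-factorial reporter panel.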
# [2] = target: Aryl hydrocarbon receptor (Homo sapiens) (UniProt P35869); assay: ATG_Ahr_CIS: Attagene CIS-FACTORIAL HepG2 Assay for human Aryl Hydrocarbon Receptor (Ahr) (AID 2282930); conditions: HepG2 AhR cis-factorial reporter transcription; actives raise or lower the signal
# Aryl hydrocarbon receptor (Homo sapiens), sequence (P35869 whole entry, looked up): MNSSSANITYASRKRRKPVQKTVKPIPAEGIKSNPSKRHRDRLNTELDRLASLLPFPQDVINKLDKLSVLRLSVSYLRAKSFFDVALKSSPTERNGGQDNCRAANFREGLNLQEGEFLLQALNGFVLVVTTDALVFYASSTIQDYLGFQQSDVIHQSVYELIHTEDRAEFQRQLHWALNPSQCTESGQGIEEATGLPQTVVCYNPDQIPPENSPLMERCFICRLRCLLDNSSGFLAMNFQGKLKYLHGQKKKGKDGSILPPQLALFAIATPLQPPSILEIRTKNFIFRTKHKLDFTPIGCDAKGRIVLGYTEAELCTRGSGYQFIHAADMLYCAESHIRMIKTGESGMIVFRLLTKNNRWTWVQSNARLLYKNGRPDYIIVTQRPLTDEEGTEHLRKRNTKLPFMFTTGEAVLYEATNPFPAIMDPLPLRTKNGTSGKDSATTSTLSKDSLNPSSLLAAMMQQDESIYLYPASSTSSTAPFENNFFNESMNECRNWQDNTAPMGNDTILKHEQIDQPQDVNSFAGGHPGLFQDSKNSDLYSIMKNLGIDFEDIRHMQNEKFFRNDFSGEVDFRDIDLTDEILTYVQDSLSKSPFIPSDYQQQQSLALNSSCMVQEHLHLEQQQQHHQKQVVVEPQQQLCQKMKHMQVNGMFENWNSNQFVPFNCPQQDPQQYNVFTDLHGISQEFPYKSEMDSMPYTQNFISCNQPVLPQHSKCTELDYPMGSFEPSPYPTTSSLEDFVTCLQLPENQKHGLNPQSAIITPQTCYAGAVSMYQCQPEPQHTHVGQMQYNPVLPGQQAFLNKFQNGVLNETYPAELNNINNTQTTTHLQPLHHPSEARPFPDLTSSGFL
# Summary of the method: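 HepG2 cells transiently transfected with cis-element-driven multiplexed reporter transcription units; endogenous transcription factor activity measured as reporter mRNA 24 h after dosing. RT-PCR, 6-FAM labelling, HpaI digestion, capillary electrophoresis; bidirectional fitting versus DMSO baseline.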
# [3] = ATG_AP_1_CIS: Attagene CIS-FACTORIAL HepG2 Assay for human Activator Protein 1 (AP-1) (AID 2282931); conditions: HepG2 Attagene cis-factorial AP-1 reporter mRNA; actives raise or lower the signal
# Summary of the method: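 After 24 h incubation with test chemical, RNA from transfected HepG2 cells was reverse-transcribed, amplified, fluorescently labelled and digested before capillary electrophoresis. Reporters were driven by cis-regulatory promoters; activity fitted bidirectionally versus DMSO.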
# [4] = ATG_AP_2_CIS: Attagene CIS-FACTORIAL HepG2 Assay for human Activator Protein 2 (AP-2) (AID 2282932); conditions: HepG2 AP-2 cis-reporter, Attagene transcription factor profiling; actives raise or lower the signal
# Summary of the method: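 Cells (HepG2) transfected with promoter-driven reporter constructs, treated 24 h. Total RNA reverse-transcribed, reporter cDNA PCR-amplified, FAM-labelled by primer extension, digested, resolved by capillary electrophoresis. Activity fitted both directions versus DMSO.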
# [5] = ATG_BRE_CIS: Attagene CIS-FACTORIAL HepG2 Assay for human Bone Morphogenetic Protein (BMP) Response Element (BRE) (AID 2282933); conditions: HepG2 BMP response element reporter, Attagene transcription factor profiling; actives raise or lower the signal
# Summary of the method: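 After a 24 h chemical treatment, transiently transfected HepG2 cells were lysed for RNA; reporter transcripts were quantified by fluorescent RT-PCR and capillary electrophoresis, normalised to DMSO.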
# [6] = target: Transcription factor E2F1 (Homo sapiens) (UniProt Q01094); assay: ATG_E2F_CIS: Attagene CIS-FACTORIAL HepG2 Assay for human E2F Transcription Factor 1 (AID 2282935); conditions: HepG2 Attagene cis-reporter, E2F reporter RNA transcripts; actives raise or lower the signal
# Transcription factor E2F1 (Homo sapiens), sequence (Q01094 whole entry, looked up): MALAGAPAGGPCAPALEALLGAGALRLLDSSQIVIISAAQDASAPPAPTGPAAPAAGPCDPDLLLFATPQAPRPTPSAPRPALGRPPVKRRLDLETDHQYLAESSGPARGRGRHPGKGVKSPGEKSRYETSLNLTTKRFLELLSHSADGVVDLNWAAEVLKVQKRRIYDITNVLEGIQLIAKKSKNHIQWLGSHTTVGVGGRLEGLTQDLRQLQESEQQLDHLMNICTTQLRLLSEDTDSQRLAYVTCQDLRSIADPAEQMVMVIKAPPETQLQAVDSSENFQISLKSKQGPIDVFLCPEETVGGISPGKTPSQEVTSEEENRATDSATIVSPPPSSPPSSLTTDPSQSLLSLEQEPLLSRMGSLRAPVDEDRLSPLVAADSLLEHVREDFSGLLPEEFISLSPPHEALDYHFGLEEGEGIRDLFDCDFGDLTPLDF
# Summary of the method: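 First, HepG2 cells were transfected with reporter transcription units. Next, they were dosed for 24 h. Then RNA was isolated, converted to cDNA, PCR-amplified, FAM-labeled, HpaI-digested and analyzed by capillary electrophoresis.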
# [7] = ATG_E_Box_CIS: Attagene CIS-FACTORIAL HepG2 Assay for human Enhancer Box (E-box) (AID 2282936); conditions: HepG2 E-box cis-reporter transcription, actives raise or lower the signal
# Summary of the method: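 Endogenous transcription factor activity was sensed in human HepG2 liver cells through transfected cis-promoter reporter units. After 24 h of dosing, total RNA was reverse-transcribed and reporter cDNA resolved by capillary electrophoresis.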
# [8] = ATG_M_61_CIS: Attagene CIS-FACTORIAL HepG2 Assay for M61 Transcription Factor (Internal Marker) (AID 2282937); conditions: HepG2 Attagene CIS-FACTORIAL M61 internal marker reporter; actives raise or lower the signal
# Summary of the method: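 Using transiently transfected HepG2 liver cells, reporter transcript levels were assessed 24 h post-dosing by RT-PCR and capillary electrophoresis. Changes in either direction were fitted relative to DMSO controls.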
# [9] = ATG_EGR_CIS: Attagene CIS-FACTORIAL HepG2 Assay for human Early Growth Response 1 (EGR1) (AID 2282938); conditions: HepG2 Attagene CIS-FACTORIAL EGR reporter mRNA; actives raise or lower the signal
# Summary of the method: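 Fluorescent capillary-electrophoresis signal of reporter cDNA fragments serves as read-out. HepG2 cells bear transiently transfected cis-promoter reporter units and are exposed 24 h; gain- or loss-of-signal is fitted against DMSO.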
# [10] = ATG_M_19_CIS: Attagene CIS-FACTORIAL HepG2 Assay for M19 Transcription Factor (Internal Marker) (AID 2282939); conditions: HepG2 Attagene CIS-FACTORIAL M19 internal marker reporter; actives raise or lower the signal
# Summary of the method: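 In this multiplexed cell assay, transiently transfected HepG2 reporter units report endogenous transcription-factor activity; after 24 hours of treatment, labelled reporter cDNA fragments are quantified by capillary electrophoresis and fitted bidirectionally against DMSO.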
# [11] = ATG_ERE_CIS: Attagene CIS-FACTORIAL HepG2 Assay for Estrogen Response Element (ERE) (AID 2282940); conditions: HepG2 ERE cis-reporter, Attagene RNA transcript; actives raise or lower the signal
# Summary of the method: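 Measuring endogenous transcription factor output, the assay doses transfected HepG2 cells for 24 hours and quantifies reporter transcripts by fluorescent RT-PCR and capillary electrophoresis, with DMSO as baseline.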
# [12] = ATG_Ets_CIS: Attagene CIS-FACTORIAL HepG2 Assay for human Erythroblast Transformation Specific (ETS) (AID 2282941); conditions: HepG2 ETS cis-reporter transcription, actives raise or lower the signal
# Summary of the method: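 Endogenous transcription factor activity read as reporter mRNA via RT-PCR and capillary electrophoresis, with gain or loss fitted bidirectionally against DMSO. Human HepG2 liver cells, transiently transfected CIS reporter constructs, 24 h exposure.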
# [13] = target: Hepatocyte nuclear factor 3-beta (Homo sapiens) (UniProt Q9Y261); assay: ATG_FoxA2_CIS: Attagene CIS-FACTORIAL HepG2 Assay for human Forkhead box A2 (FOXA2) (AID 2282942); conditions: HepG2 cis-reporter transcription factor activity, 24 h; actives raise or lower the signal
# Hepatocyte nuclear factor 3-beta (Homo sapiens), sequence (Q9Y261 whole entry, looked up, the tested form may be a part): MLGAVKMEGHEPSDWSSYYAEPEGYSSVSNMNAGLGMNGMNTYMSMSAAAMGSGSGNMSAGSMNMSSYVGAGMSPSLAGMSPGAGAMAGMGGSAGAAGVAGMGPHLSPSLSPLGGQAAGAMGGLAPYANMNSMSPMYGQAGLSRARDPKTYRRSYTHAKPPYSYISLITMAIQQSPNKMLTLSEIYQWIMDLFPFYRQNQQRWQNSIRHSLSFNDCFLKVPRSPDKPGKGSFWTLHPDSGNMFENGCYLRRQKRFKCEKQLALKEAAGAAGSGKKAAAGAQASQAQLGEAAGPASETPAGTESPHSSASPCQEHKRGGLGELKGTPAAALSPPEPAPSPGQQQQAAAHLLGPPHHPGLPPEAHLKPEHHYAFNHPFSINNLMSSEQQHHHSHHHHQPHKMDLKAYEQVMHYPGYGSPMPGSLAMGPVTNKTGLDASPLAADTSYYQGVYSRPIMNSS
# Summary of the method: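 Fluorescence signal of reporter cDNA fragments, separated by capillary electrophoresis, reflects endogenous transcription factor activity in transfected HepG2 after 24 h. Both increases and decreases fitted against DMSO.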
# [14] = ATG_FoxO_CIS: Attagene CIS-FACTORIAL HepG2 Assay for human Forkhead box O (FoxO) (AID 2282943); conditions: HepG2 Attagene cis-reporter, FoxO element, mRNA; actives raise or lower the signal
# Summary of the method: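 HepG2 cells transiently transfected with cis-promoter-driven multiple reporter transcription units; 24 h after chemical dosing, reporter mRNA quantified by RT-PCR, fluorescent primer extension, HpaI digestion and capillary electrophoresis. Bidirectional fitting versus DMSO baseline.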
# [15] = ATG_GATA_CIS: Attagene CIS-FACTORIAL HepG2 Assay for human GATA Binding Protein (AID 2282944); conditions: HepG2 GATA cis-element reporter, Attagene multiplex mRNA; actives raise or lower the signal
# Summary of the method: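 Measures endogenous transcription factor-driven reporter mRNA in HepG2 cells transiently carrying cis-regulated constructs. 24 h dosing; RNA via oligo(dT) reverse transcription, PCR, HpaI digestion, capillary electrophoresis; fitted relative to DMSO.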
# [16] = ATG_GLI_CIS: Attagene CIS-FACTORIAL HepG2 Assay for human Zinc Finger Protein GLI1 (AID 2282945); conditions: HepG2, Attagene cis-factorial reporter mRNA, GLI element; actives raise or lower the signal
# Summary of the method: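 HepG2 cells transiently transfected with cis-promoter multiplexed reporter units report endogenous transcription factor activity. After 24 h chemical exposure, reporter mRNA was quantified by RT-PCR, 6-FAM labelling, HpaI digestion and capillary electrophoresis, with bidirectional fitting against DMSO.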
# [17] = target: Bile acid receptor (Homo sapiens) (UniProt Q96RI1); assay: ATG_IR1_CIS: Attagene CIS-FACTORIAL HepG2 Assay for human Nuclear Receptor Subfamily 1 Group H Member 4 (NR1H4), IR1 submotif (AID 2282946); conditions: IR1 reporter transcription, actives raise or lower the signal
# Bile acid receptor (Homo sapiens), sequence (Q96RI1 whole entry, looked up): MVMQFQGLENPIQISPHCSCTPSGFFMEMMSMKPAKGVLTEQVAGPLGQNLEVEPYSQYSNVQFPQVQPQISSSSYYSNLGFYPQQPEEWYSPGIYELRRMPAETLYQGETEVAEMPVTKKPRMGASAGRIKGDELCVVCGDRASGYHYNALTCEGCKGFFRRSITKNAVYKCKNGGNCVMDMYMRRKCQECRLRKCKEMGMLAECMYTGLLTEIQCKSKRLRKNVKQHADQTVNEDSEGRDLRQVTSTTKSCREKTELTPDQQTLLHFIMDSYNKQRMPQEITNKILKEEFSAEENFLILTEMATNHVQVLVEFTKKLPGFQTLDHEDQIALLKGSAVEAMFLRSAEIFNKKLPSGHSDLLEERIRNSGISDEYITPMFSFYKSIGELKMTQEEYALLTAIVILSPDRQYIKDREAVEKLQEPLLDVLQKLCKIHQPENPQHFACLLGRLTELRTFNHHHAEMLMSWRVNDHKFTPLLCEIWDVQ
# Summary of the method: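 Readout: reporter transcript levels by RT-PCR with fluorescent capillary electrophoresis, from HepG2 cells transiently transfected with multiplexed cis-regulated reporters and dosed 24 h. Gain- or loss-of-signal fitted versus DMSO negative control.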
# [18] = ATG_GRE_CIS: Attagene CIS-FACTORIAL HepG2 Assay for human Glucocorticoid Response Elements (GRE) (AID 2282947); conditions: HepG2 GRE cis-reporter, Attagene multiplex mRNA; actives raise or lower the signal
# Summary of the method: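 Cells (HepG2) bearing transfected cis-promoter reporter transcription units were treated with chemical for 24 hours. Reporter mRNA was measured via RT-PCR with capillary electrophoresis, and activity was fitted in both directions relative to DMSO.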
# [19] = target: Retinoic acid receptor alpha (Homo sapiens) (UniProt P10276); assay: ATG_DR5_RAR_CIS: Attagene CIS-FACTORIAL HepG2 Assay for human Retinoic Acid Receptor Alpha (RARE), DR5 submotif (AID 2282934); conditions: HepG2 Attagene cis-factorial RARE DR5 reporter, mRNA; actives raise or lower the signal
# Retinoic acid receptor alpha (Homo sapiens), sequence (P10276 whole entry, looked up): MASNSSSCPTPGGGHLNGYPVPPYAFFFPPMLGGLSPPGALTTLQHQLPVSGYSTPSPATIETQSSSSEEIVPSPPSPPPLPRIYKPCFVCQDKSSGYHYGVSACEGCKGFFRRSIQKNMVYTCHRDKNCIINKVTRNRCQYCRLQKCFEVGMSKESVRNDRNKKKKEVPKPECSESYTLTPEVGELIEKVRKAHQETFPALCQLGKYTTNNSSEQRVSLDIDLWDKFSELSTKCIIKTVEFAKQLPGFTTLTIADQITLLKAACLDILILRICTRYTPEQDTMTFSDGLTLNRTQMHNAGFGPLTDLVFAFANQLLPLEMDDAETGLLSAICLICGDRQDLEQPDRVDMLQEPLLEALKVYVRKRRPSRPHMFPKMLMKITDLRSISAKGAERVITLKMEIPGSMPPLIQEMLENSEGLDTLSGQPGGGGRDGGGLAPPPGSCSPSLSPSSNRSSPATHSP
# Summary of the method: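 HepG2 cells transiently transfected with multiplexed reporter units under cis (DR5 RARE) promoters, so endogenous transcription factor activity is measured. After 24 h compound exposure, reporter mRNA is quantified by RT-PCR with fluorescent labelling and capillary electrophoresis; bidirectional fitting versus DMSO.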
Compound,outcome [1],outcome [2],outcome [3],outcome [4],outcome [5],outcome [6],outcome [7],outcome [8],outcome [9],outcome [10],outcome [11],outcome [12],outcome [13],outcome [14],outcome [15],outcome [16],outcome [17],outcome [18],outcome [19],AC50 [16]
N#Cc1cccnc1,inactive,inactive,inactive,inactive,inactive,inactive,inactive,inactive,inactive,inactive,inactive,inactive,inactive,inactive,inactive,inactive,inactive,inactive,,
Cc1ccc(CCl)cc1,inactive,inactive,inactive,inactive,inactive,inactive,inactive,inactive,inactive,inactive,inactive,inactive,inactive,inactive,inactive,inactive,,inactive,inactive,
CC(=O)C(F)(F)C(F)(F)F,inactive,inactive,inactive,inactive,inactive,inactive,inactive,inactive,,inactive,inactive,inactive,inactive,inactive,inactive,inactive,inactive,inactive,inactive,
OCCCCO,inactive,inactive,inactive,inactive,inactive,inactive,inactive,inactive,inactive,inactive,,inactive,inactive,inactive,inactive,inactive,inactive,inactive,inactive,
Brc1ccc(Oc2c(Br)cc(Br)cc2Br)c(Br)c1,inactive,inactive,inactive,inactive,inactive,inactive,inactive,inactive,inactive,inactive,inactive,inactive,,inactive,inactive,inactive,inactive,inactive,inactive,
OC(c1ccc(Cl)cc1)(c1ccc(Cl)cc1)c1cccnc1,inactive,inactive,inactive,inactive,inactive,inactive,inactive,inactive,inactive,inactive,inactive,inactive,,inactive,inactive,,,inactive,inactive,9.04 µM (active)
CCC(C)(C#N)N=NC(C)(C#N)CC (stereo not drawn),inactive,inactive,inactive,inactive,inactive,inactive,inactive,inactive,inactive,inactive,,inactive,inactive,inactive,inactive,inactive,,,inactive,

# From PubChem BioAssay (EPA / NIEHS)
